Where “and” joins values, the source holds several entries; their conditions need not be identical. Equal entries are not always repeated. Results filed as inconclusive are left out. Unmarked numbers belong to inactive results. Calls of active or inactive are those of the source. Calls come from the whole dose curve; as a rule, active = well fitted inhibition curve with a large enough effect; inconclusive = small, poorly fitted or top-dose-only effect; inactive = no such curve, though single readings can be large or run the other way.
What follows are compounds tested against Cruzipain (Trypanosoma cruzi) (UniProt P25779) (assay: Confirmation qHTS Assay for Inhibitors of Cruzain). Conditions: purified cruzain, Z-FR-AMC fluorescence, 0.01% Triton.
Chain of Cruzipain (Trypanosoma cruzi) (P25779 123-467 limits assumed): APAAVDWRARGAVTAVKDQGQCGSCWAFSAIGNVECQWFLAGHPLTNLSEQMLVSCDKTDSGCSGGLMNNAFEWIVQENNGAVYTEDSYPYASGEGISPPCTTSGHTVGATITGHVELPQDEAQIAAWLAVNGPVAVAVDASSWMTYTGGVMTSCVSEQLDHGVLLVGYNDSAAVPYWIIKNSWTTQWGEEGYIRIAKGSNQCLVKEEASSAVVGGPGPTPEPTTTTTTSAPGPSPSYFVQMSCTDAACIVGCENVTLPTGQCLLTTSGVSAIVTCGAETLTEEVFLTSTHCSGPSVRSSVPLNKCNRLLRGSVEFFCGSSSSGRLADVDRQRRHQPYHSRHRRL
Summary of the method: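 Reaction progress from the 60 s rise in AMC fluorescence (ex 360, em 450 nm) after adding 2 uM Z-FR-AMC. Before this, 1.5 nM cruzain sat 15 min at room temperature with compound in pH 5.5 acetate buffer with 5 mM DTT and 0.01% Triton X-100.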
Note: nearly all actives have a fitted effect of over 40% in size.
Potency is the fitted concentration of half-maximal effect.
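Throughout, for activity change, negative = inhibition: plate controls were uninhibited enzyme control for no effect and buffer wells lacking enzyme for full effect.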

SMILES	activity change, negative = inhibition [%]	Potency
Cc1ccc(S(=O)(=O)NCC(=O)OCC(=O)Nc2ncc(Cl)cc2Cl)cc1	-50.6	–
COc1ccc(-c2nn3c(-c4cc(-c5ccccc5)n[nH]4)nnc3s2)cc1OC	-9.95	–
CCC(c1nnnn1Cc1ccccc1)N(Cc1ccccc1)Cc1cc2cc(C)ccc2[nH]c1=O (centres undefined)	-9.93	–
CCc1ccc(C(=O)COC(=O)CNC(=O)C2CCCCC2)cc1	–	7.08 µM (active)
Cc1cc(OCC(=O)Nc2ccc(N3CCCC3)cc2)cc(C)c1Cl	-30.4	–
Cc1oc(=O)c(NC(=O)c2ccc(Cl)cc2)cc1C(=O)c1ccccc1	-10.8	–
N#Cc1nc(Nc2cccc(F)c2)nc(NC2CCCC2)n1	–	0.0794 µM (active)
O=c1cc(-c2cccc(Br)c2)nc(-c2ccccc2F)o1	–	11.2 µM (active)
COc1cc(NC(=O)C(OC(=O)CNC(=O)c2ccccc2)c2ccccc2)cc(OC)c1 (centres undefined)	–	25.1 µM (active)
O=C(CNC(=O)C1CCCCCC1)OC(C(=O)Nc1cc(C(F)(F)F)ccc1Cl)c1ccccc1 (centres undefined)	–	7.08 µM (active)
Cc1ccc(OCCNC(=O)CNC(=O)Cc2cccc3ccccc23)cc1	-1.3	–
N#Cc1nc(N)nc(N2CCCCC2)n1	–	7.94 µM (active)
Cc1ccccc1NC(=O)CSc1nnc(-c2ccco2)c(-c2ccco2)n1	–	14.1 µM (active)
CCC(C)[C@@H](N)C(=O)N/N=C/c1ccc2ncccc2c1 (some centres undefined)	–	22.4 µM (active)
O=C(CSc1nnc(-c2ccco2)c(-c2ccco2)n1)Nc1ccccc1	–	12.6 µM (active)
CCOC(=O)CNc1nc(C#N)nc(N2CCOCC2)n1	–	4.47 µM (active) and 6.31 µM (active)
O=C(CNC(=O)C1CCCC1)OC(C(=O)Nc1cc(C(F)(F)F)ccc1Cl)c1ccccc1 (centres undefined)	–	7.94 µM (active)
N#Cc1nc(N2CCOCC2)nc(N2CCOCC2)n1	–	3.55 µM (active) and 5.01 µM (active)
N#Cc1nc(Nc2ccc(Br)cc2)nc(NC2CCCC2)n1	–	0.501 µM (active)
NNC(=O)Cn1c(SCc2ccccc2)nc2ccccc21	3.64	–

SMILES	activity change, negative = inhibition [%]	Potency
c1ccc(CN(Cc2ccccc2)Cc2nnc(-c3cc4ccccc4[nH]3)o2)cc1	-7.39	–
O=C(NCCc1nc2ccccc2n1CCOc1ccccc1)C1CCCCC1	–	0.794 µM (active)
COc1cccc(NC(=O)C(OC(=O)CNC(=O)c2ccccc2)c2ccccc2)c1 (centres undefined)	–	12.6 µM (active)
O=C(CNC(=O)C1CCCCC1)OCC(=O)c1cccc(Cl)c1	–	2.82 µM (active)
Cc1ccccc1OCCn1c(CCNC(=O)C2CCCCC2)nc2ccccc21	–	631 nM (active) and 1 µM (active)
COc1ccc(N=Cc2nc(-c3ccccc3)oc2OC(=O)c2ccccc2)cc1	-22	–
CC(C)(C)C(=O)O/N=C1/C(=O)N(c2ccccc2)c2ccccc21	-24.3	–
C=CC(C)(C)c1[nH]c2ccccc2c1C1=C(O)C(=O)C(c2c[nH]c3c(CC=C(C)C)cccc23)=C(O)C1=O	–	25.1 µM (active)
O=C(Cc1nnc(CNC(=O)c2ccccc2)s1)Nc1ccc(C(F)(F)F)cc1Cl	-3.96	–
CCn1cnc2c(Nc3ccc(CCC(=O)N=C(N)N)cc3)nc(C#N)nc21	–	35.5 µM (active)
CCOc1nc(C#N)nc(N2CCOCC2)n1	–	5.01 µM (active)
Cc1ccccc1OCC(=O)NCC(=O)OCc1ccc2ccccc2c1	-17.8	–
CCOC(=O)CNC(=O)C1CCCCC1	-11.9	–
N#Cc1nc(-c2cccs2)oc1N1CCOCC1	-30.8	–
CC(C)(C)c1ccccc1Nc1nc(C#N)nc(NC2CCCC2)n1	–	2 µM (active)
Cc1ccccc1OCC(=O)NCC(=O)OCC(=O)c1ccc([N+](=O)[O-])cc1	–	35.5 µM (active)
CC(C)(C)c1ccc(Nc2nc(C#N)nc(NC3CCCC3)n2)cc1	–	3.55 µM (active)
Cn1c(C(=O)NCCN2CCCCCC2)cc2c(=O)n(C)c3ccccc3c21	–	25.1 µM (active)
CC(=O)Nc1ccc(/C=C/C(=O)c2ccc(-n3nncc3-c3ccccc3)cc2)cc1	31.4	–
